Reference: PubChem BioAssay (NCATS)
Records with an inconclusive call do not appear. Where a call stands in place of a potency, no number is given. Active and inactive are the calls of the source. Calls come from the whole dose curve; as a rule, active = well fitted inhibition curve with a large enough effect; inconclusive = small, poorly fitted or top-dose-only effect; inactive = no such curve, though single readings can be large or run the other way.

What follows are compounds tested against Rap guanine nucleotide exchange factor 3 (Homo sapiens) (UniProt O95398) (assay: Counterscreen qHTS for antagonist of cAMP-regulated guanine nucleotide exchange factor 3 (EPAC1) (AID 1645888)). Settings: Rap1B-BODIPY-GDP nucleotide exchange, fluorescence; series mostly up to 154 µM.
How it was run: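 Measured: fluorescence of BODIPY-GDP bound to Rap1B, which falls as exchange proceeds. Conditions include 50 uM competing GDP, 5 and 30 min reads, and a later cAMP challenge for antagonist detection.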

Chain of Rap guanine nucleotide exchange factor 3 (Homo sapiens) (O95398 whole entry, looked up): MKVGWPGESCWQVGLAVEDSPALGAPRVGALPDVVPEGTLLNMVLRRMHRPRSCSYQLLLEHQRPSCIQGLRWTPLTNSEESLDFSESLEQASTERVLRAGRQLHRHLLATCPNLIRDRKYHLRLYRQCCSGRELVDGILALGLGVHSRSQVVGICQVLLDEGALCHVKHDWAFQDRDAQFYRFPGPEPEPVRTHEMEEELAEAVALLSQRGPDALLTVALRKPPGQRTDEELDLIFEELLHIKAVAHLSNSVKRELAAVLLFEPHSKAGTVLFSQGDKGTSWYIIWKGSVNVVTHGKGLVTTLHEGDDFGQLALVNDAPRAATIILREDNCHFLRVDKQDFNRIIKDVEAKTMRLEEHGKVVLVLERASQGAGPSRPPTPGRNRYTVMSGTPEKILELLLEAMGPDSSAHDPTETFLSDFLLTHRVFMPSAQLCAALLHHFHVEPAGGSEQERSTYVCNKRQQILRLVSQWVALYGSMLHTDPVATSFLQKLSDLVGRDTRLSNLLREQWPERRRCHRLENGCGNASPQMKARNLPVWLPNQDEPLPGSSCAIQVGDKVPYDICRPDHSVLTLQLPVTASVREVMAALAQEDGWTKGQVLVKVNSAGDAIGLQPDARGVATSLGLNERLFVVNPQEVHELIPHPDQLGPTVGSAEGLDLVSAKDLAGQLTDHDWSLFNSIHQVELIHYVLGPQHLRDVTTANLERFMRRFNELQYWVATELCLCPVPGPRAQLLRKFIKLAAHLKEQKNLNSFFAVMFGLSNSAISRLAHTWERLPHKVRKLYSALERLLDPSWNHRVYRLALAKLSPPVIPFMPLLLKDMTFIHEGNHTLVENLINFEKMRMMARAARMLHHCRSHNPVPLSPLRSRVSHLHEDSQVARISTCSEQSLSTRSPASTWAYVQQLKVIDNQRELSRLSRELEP

Structure (SMILES)	Potency	activity change, negative = inhibition
Cc1ccc(O)c(N=Cc2cc(Cc3ccccc3)cc([N+](=O)[O-])c2O)c1	inactive	
CCc1ccc(NC(=O)CSc2nnc(Cc3cccn3C)n2-c2ccc(OC)cc2)cc1		-10.1% [at 30.8 µM] (inactive)
CN(c1ccc(C(=O)NCc2ccc3c(c2)OCO3)cc1)S(=O)(=O)c1ccccc1	inactive	
CS(=O)(=O)Nc1ccc(C2=NN(C(=O)c3cccc(F)c3)C(c3cccs3)C2)cc1 (stereo not given)	inactive	
O=[N+]([O-])c1cc(-c2ccccc2)cc([N+](=O)[O-])c1O	inactive	
O=C1CNC(=O)c2c(nc3n2CCC3)N1	inactive	
COc1cc(/C=N/NC(=O)c2ccccn2)ccc1OC(=O)c1ccc(Br)cc1	inactive	
COc1ccc(NC(=O)C2=NN(c3ccccc3)C(=O)CC2)cn1	inactive	
O=[N+]([O-])c1cc2ccccc2c(O)c1O		9.83% [at 30.8 µM] (inactive)
CCc1nc2ccc(C(=O)N(C)Cc3ccccc3)cn2c1N(CC)Cc1cccc(Br)c1		-21% [at 30.8 µM] (inactive)
Cc1ccc(S(=O)(=O)N2[C@@H](c3ccc(Br)cc3)C(C(=O)O)=CC[C@H]2c2ccc(C(C)C)cc2)cc1	inactive	
COc1ccc(C(C(=O)c2ccccc2)c2ccccc2)cc1 (stereo not given)	inactive	
COc1ccc(C2=Cc3ccccc3C(CC(=O)C3CC3)N2c2ccc(C#CCCO)cc2)cc1 (stereo not given)		-1.57% [at 30.8 µM] (inactive)
CC(=O)N1CCc2nc3sc(C(=O)Nc4ccc(Cl)cc4F)c(N)c3c(C(F)(F)F)c2C1	inactive	
CCN(CC(=O)Nc1ccccc1C(F)(F)F)C(=O)c1cc2c(s1)CCCCC2	inactive	
Cc1ccc2c(c1)C(c1ccccc1)CC(=O)O2 (stereo not given)	inactive	
O=C1NC(=Nc2ccccc2Cl)S/C1=C\c1cc([N+](=O)[O-])ccc1O	inactive	
Cc1ccc(S(=O)(=O)N2CCC(C(=O)Nc3ccccc3N3CCCCC3)CC2)cc1C	inactive	
COC(=O)c1[nH]c2cc(C)ccc2c1NC(=O)CN1CCCc2ccccc21	inactive	
CC1=NOC(=O)/C1=C\c1ccc(-c2cc(Cl)ccc2Cl)o1	inactive	

Structure (SMILES)	Potency	activity change, negative = inhibition
Cc1c(Cl)ccc2c(C(=O)O)cc(-c3ccccc3)nc12		5.51% [at 30.8 µM] (inactive)
CCOC(=O)c1c(C)nc2sc(C(N)=O)c(N)c2c1-c1ccccc1		-13.8% [at 30.8 µM] (inactive)
CCN(CCNC(=O)C1CCN(S(=O)(=O)c2cccc3cccnc23)CC1)c1ccccc1	inactive	
OC[C@H]1O[C@H](OCCc2ccc(O)cc2)[C@H](O)[C@@H](O)[C@@H]1O	inactive	
COc1ccc2cc(-c3cn4c(n3)sc3cc(F)ccc34)c(=O)oc2c1	inactive	
O=c1oc(-c2ccccc2NS(=O)(=O)c2ccccc2)nc2ccccc12		2.74% [at 30.8 µM] (inactive)
CCOC(=O)N1CCN(C(=O)CSc2nnc(Cc3ccccc3)o2)CC1	inactive	
Cc1cc(C)cc(NC(=O)N2CCC(CN3CCc4ccccc4C3)CC2)c1	inactive	
CC1CN(S(=O)(=O)c2cccc(C(=O)Nc3ccccc3N3CCOCC3)c2)CC(C)O1 (stereo not given)		-5.5% [at 30.8 µM] (inactive)
CCCCOc1ccccc1Cn1c(=O)oc2ccc(C)cc21	inactive	
N#Cc1c(-c2ccccc2)nc(SCc2cccc(C(F)(F)F)c2)[nH]c1=O	inactive	
CC(Sc1nncn1C)C(=O)Nc1nnc(C(C)C)s1 (stereo not given)	inactive	
O=C(c1cccc(-n2cccc2)c1)N1CCN(S(=O)(=O)c2ccccc2)CC1	inactive	
COc1ccc2oc(C(=O)CCC(=O)O)c(N)c2c1		3.66% [at 30.8 µM] (inactive)
Cc1cccc(CC2C(=O)Nc3ccccc32)c1 (stereo not given)	inactive	
Cc1nnc(SCc2cccc3ccccc23)s1	inactive	
O=C(CCc1ccc(O)c(O)c1)N/N=C/c1cc2c(cc1[N+](=O)[O-])OCO2	inactive	
COc1ccc(N2CCN(C(=O)COC(=O)c3ccc(C)o3)CC2)cc1		-20% [at 30.8 µM] (inactive)
CCCCCC(=O)Nc1ccc(C2C(=O)c3ccccc3C2=O)cc1	inactive	
COc1cc(NS(=O)(=O)c2ccc(NC(=O)/C(=C/c3ccccc3Cl)NC(=O)c3ccccc3)cc2)nc(OC)n1	inactive	
